This is an account of results in PubChem BioAssay (NCI).

Structures are written as SMILES. This is part of a sample that, as a whole, favours compounds with a hit. Of some 83,000 tested, about 20% had one in any assay.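 Each cell line was grown in a 96-well plate and treated with one concentration of compound for 48 hours. Values below 10 were considered active.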 A number with no mark means an inactive call. The source made the active and inactive calls.

Test in all cases: NCI-60 one-dose screen, 48 h (100 = growth as untreated, 0 = no growth, -100 = all killed)
Conditions in all cases: 10 µM unless noted

For test [1], the system named is HCT-15 colon.
Test [2] concerns HT29 colon.
Test [3] has as its system SNB-75 CNS.
Test [4] has as its system SNB-19 CNS.
The subject of test [5] is U251 CNS.
For test [6], the system named is PC-3 prostate.
For test [7], the system named is SK-MEL-5 melanoma.
Test [8] deals with UACC-62 melanoma.
Test [9] relates to LOX IMVI melanoma.
Test [10] deals with SK-MEL-28 melanoma.
The subject of test [11] is SK-MEL-2 melanoma.
In test [12] the test system is EKVX NSCLC.
Test [13] has as its system SN12C renal.
In test [14] the test system is UO-31 renal.
The subject of test [15] is TK-10 renal.
The subject of test [16] is ACHN renal.
Test [17] has as its system CAKI-1 renal.
For test [18], the system named is A498 renal.
Test [19] has as its system CCRF-CEM leukemia.
The test system of test [20] is MOLT-4 leukemia.

In the case of `NC(=O)c1cccc(C#CCNC[C@H]2C[C@@H](n3ccc4c(Cl)ncnc43)[C@H](O)[C@@H]2O)c1`, the growth is 107% in [1]; 105% in [2]; 87.7% in test [3]; 102% in test [4]; 100% in test [5]; 102% in [6]. In addition, the growth in [7] was 101%; in test [8], 96.1%; in test [9], 101%; in [10] it was 102%; in test [11], 104%; in test [12], 106%. The growth was 99.5% in test [13]; 92.4% in [14]; 97.3% in test [15]; 106% in test [16]; 94.4% in test [17]; 94.7% in [18]. The growth in test [19] is 102%; in [20], 114%.
With `COC(=O)c1[nH]nc2c1C1(C(=O)c3cccc4cccc1c34)C(C#N)=C(N)O2` (stereo not given), the growth in test [1] is 99.4%; in [2], 105%; in [3], 80.4%; in test [4], 97.2%; in [5], 105%; in test [6], 83.9%. The growth was 98.6% in test [7]; 91.8% in test [8]; 97.7% in test [9]; 112% in test [10]; 105% in [11]; 89.9% in test [12]. Moreover, the growth was 100% in test [13]; 73.4% in [14]; 122% in test [15]; 99.6% in test [16]; 79.7% in test [17]; 82.1% in [18]. For the same molecule, the results for the growth in test [19] and in [20] were 106% and 111%, respectively.
With `O=S(=O)(NCCCNc1nccc(-c2[nH]c(-c3ccccc3)nc2-c2ccc(Cl)c(O)c2)n1)c1ccc(Br)cc1`, the growth was 13.9% in [1]; 39.7% in test [2]; 73.6% in [3]; 49% in test [4]; 30.7% in [5]; 27.1% in test [6]. The growth in test [7] was 0.46% (active); in [8] it was 13.2%; in test [9] it was 21.6%; in test [10], 17.3%; in test [11], -22.4% (active); in [12], 44.2%. The growth in test [13] was 37.5%; in test [14], 36.8%; in test [15], 66.6%; in test [16], 24.2%; in [17] it was 33.6%; in test [18], 65.4%. The growth in [19] is 21.5%.
With `CC(C)(C)c1ccc(CC(=O)Nc2sc3c(c2C(N)=O)CCC(=O)C3)cc1`, the growth in test [1] was -19.5% (active); in [2], 3.3% (active); in [3], 23%; in test [4], 22.8%; in test [5], 14.9%; in [6], 13.1%. The growth in [7] is -76% (active); in [8], -32.8% (active); in test [9], -3.55% (active); in test [10], 5.18% (active); in test [11], -5.02% (active); in [12], 10.8%. The growth in [13] was 6.98% (active); in test [14], -87.5% (active); in test [15], 16.6%; in test [16], -90.8% (active); in [17], -56.2% (active); in test [18] it was 47.7%. Also, the growth in test [19] is 10.8%.
Take `O=C(CCC(=O)N1CCOCC1)OCCCCCCSc1ccc([N+](=O)[O-])c2nonc12`: the growth in [1] was -67.4% (active); in test [2], -34.2% (active); in [3], 36.4%; in [4] it was 25.1%; in test [5], -29.8% (active); in [6], 2.96% (active). The growth in test [7] was 27.9%; in test [8], -64.6% (active); in [9] it was -82.2% (active); in [10] it was -36.9% (active); in test [11], -40.6% (active); in [12] it was 1.52% (active). Moreover, the growth in test [13] was -74.7% (active); in test [14] it was -84.2% (active); in [15], 13.4%; in [16] it was -97.7% (active); in test [17], -31.2% (active); in [18], 12.8%. Further, the growth in [19] was -5.49% (active); in test [20], -2.71% (active).
In the case of `NC(=O)c1c(NC(=O)c2ccc(F)cc2F)sc2c1CCC(=O)C2`, the growth in test [1] was 11.8%; in test [2], 59.8%; in test [3], 66.8%; in test [4], 59.3%; in test [5] it was 32.4%; in test [6], 16.3%. For the same molecule, the growth is 64.6% in test [7]; 22.6% in test [8]; 22.6% in test [9]; 37% in test [10]; 102% in test [11]; 73.6% in test [12]. In addition, the growth in [13] was 72.9%; in test [14] it was 29.3%; in [15], 61.9%; in test [16] it was 7.96% (active); in test [17], 33.9%; in test [18], 100%. The growth in test [19] is 18.3%.
As for `O=C(Nc1nonc1-c1ccccc1)c1ccc(C(F)(F)F)cc1`, the growth in test [1] is 80.6%; in test [2], 103%; in test [3] it was 104%; in test [4], 62%; in [5] it was 70.1%; in [6], 71.7%. Further, the growth was 65.6% in test [7]; 56% in test [8]; -46.7% (active) in test [9]; 77.5% in [10]; 65.3% in [11]; 84.6% in [12]. Also, the growth in [13] is 71.7%; in [14], 91.4%; in [15], 146%; in test [16], 82.1%; in test [17], 85.5%; in test [18] it was 95.6%. Moreover, in [19], the growth is 50.8%.
As to `COc1ccc(C2CC(c3cccc(Nc4nc(Cl)nc5cc(OC)c(OC)cc45)c3)=Nc3c(N)nc(N)nc3N2)cc1` (stereo not given), the growth in test [1] is 34.5%; in test [2], 57.8%; in [3], 94.5%; in [4] it was 70.1%; in test [5], 16.9%; in [6], 62.7%. For the same molecule, the growth in [7] was 72.1%; in [8] it was 95.6%; in [9], 54.2%; in [10], 101%; in test [11] it was 100%; in test [12], 92.1%. Besides, the growth in test [13] was 81.8%; in test [14] it was 90.7%; in test [15], 117%; in test [16] it was 100%; in test [17], 94%; in [18], 94.7%. Further, the growth in test [19] was 36%.
